{"source": "PubChem BioAssay (NCI)", "note": "Where “and” joins values, the source holds several entries; their conditions need not be identical. Equal entries are not always repeated. This is part of a sample that, as a whole, favours compounds with a hit. Of some 83,000 tested, about 20% had one in any assay.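 Growth was measured after 48 h exposure to one concentration of compound in 96-well plates. Values under 10 count as active.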 Calls of active or inactive are those of the source.", "data": [{"tested_on": "MDA-MB-468 breast", "assay": "NCI-60 one-dose screen, 48 h (100 = growth as untreated, 0 = no growth, -100 = all killed)", "conditions": "10 µM unless noted", "values": [{"smiles": "Cc1cn(-c2cc(NC(=O)c3ccc(C)c(Nc4nccc(-c5cnccn5)n4)c3)cc(C(F)(F)F)c2)cn1", "growth": "103% (inactive)"}, {"smiles": "OC1COC(OCc2ccccc2)C(O)C1O", "note": "(stereo not drawn)", "growth": "94.8% (inactive)"}, {"smiles": "O=C(/C=C/CN1CCCCC1)Nc1cc2c(Nc3ccc(F)c(Cl)c3F)ncnc2cc1OCCOC(F)F", "growth": "-48.7% (active)"}, {"smiles": "CCCCCCCC1(C)NC(=O)NC1=O", "note": "(stereo not drawn)", "growth": "115% (inactive)"}, {"smiles": "CCNCCNc1cc(-c2ccc(C#N)cc2)c(C#N)c2nc3ccccc3n12", "growth": "-14.1% (active)"}, {"smiles": "CN(C)c1ccc(/C=C2\\C=C(c3nc4ccccc4s3)OC2=O)cc1", "growth": "79.8% (inactive)"}, {"smiles": "CN1CCN(C2CCN(C(=O)Nc3cc(Oc4ccc(NC(=O)C5(C(=O)Nc6ccc(F)cc6)CC5)c(F)c4)ccn3)CC2)CC1", "growth": "-70.7% (active) and 96.6% (inactive)"}, {"smiles": "NC(=O)c1c(NC(=O)c2ccc(C(F)(F)F)cc2)sc2c1CCC(=O)C2", "growth": "-30.7% (active)"}, {"smiles": "S=C(Sc1ccc(Cl)cc1)Sc1ccc(Cl)cc1", "growth": "-37.6% (active)"}, {"smiles": "Cc1nn(-c2ccccc2)cc1/C=C1\\SC(N2CCCCC2)=NC1=O", "growth": "96.3% (inactive)"}, {"smiles": "CC(C)c1[nH]ncc1-c1nc2ccc3[nH]ncc3c2c2c1CCCC2", "growth": "69.3% (inactive)"}, {"smiles": "CCc1c(CC(=O)O)c2cc(C)ccc2n1Cc1ccc(Cl)cc1", "growth": "95.3% (inactive) and 94.5% (inactive)"}, {"smiles": "O=C(NCc1cccnc1)/C(=C\\c1ccc(Br)cc1)S(=O)(=O)c1ccccc1", "growth": "-58.9% (active)"}]}]}
